This is an account of results in PubChem BioAssay (EPA / NIEHS).

Read-out in assay [1]: alkyl and aryl transferase (GSTA2), GSTA2 (gene 2939)
Kind of assay: CLD_GSTA2_48hr: CellzDirect (CLD) Gene Expression Assay for alkyl and aryl transferase (GSTA2) at 48 hours (AID 2283708).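 Note: active means mRNA induction above DMSO vehicle baseline.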 Summed up:
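GSTA2 mRNA quantified by qNPA chemiluminescence in human primary hepatocyte lysates after 48 h of daily fresh chemical dosing. Increases fitted against 0.2% DMSO vehicle baseline; cytotoxicity from morphology annotated yes/no.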

Assay [2] is described as follows: CEETOX_H295R_MTT_cell_viability: Viability Assessment in the CeeTox HT-H295R MTT Assay (AID 2283718; active = hit-call score of the fitted dose curve at least 0.9, where 1 is the maximum; inactive = score below 0.9;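 for AC50: curve fitted both ways so AC50 may mark viability loss or gain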). A digest of the protocol: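 Human H295R adrenal cells, prestimulated 48 h with 10 uM forskolin, were exposed 48 h to chemicals in 0.1% DMSO. Viability was measured in the same wells by MTT (0.5 mg/ml, 4 h, 37 C), absorbance 570/650 nm, as percent of controls.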

Assay [3] can be described thus: Tanguay_ZF_120hpf_ActivityScore_legacy: (Legacy) Oregon State University Tanguay Lab 120 Hour Post-fertilization zebrafish Assay Score for Activity (AID 2283742).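 For AC50: dechorionated Tropical 5D wild-type zebrafish embryos held singly per well.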 Summed up: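 Dechorionated 5D embryos, one per well, static exposure 6–120 hpf, 28C, sealed and dark; final DMSO 0.64% (vol/vol). Brightfield binary scoring of mortality plus 18 endpoints; gain-of-signal fit versus DMSO baseline.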

Assay [4] can be described thus: STM_H9_OrnithineISnorm_perc: Stemina devTOX quickPredict H9 human embryonic stem cell (hESC)-based Assay for Ornithine (ORN) Metabolite Biomarker, Normalized (AID 2283712; active = hit-call score of the fitted dose curve at least 0.9, where 1 is the maximum; inactive = score below 0.9;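 note: ornithine released into spent medium during last day measured by mass spectrometry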). A digest of the protocol:
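Metabolite endpoint from spent media of pluripotent H9 cells treated 72 h with daily re-feeding; ornithine measured by UPLC-HRMS against its 13C spike-in and referenced to the median 0.1% DMSO vehicle response.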

Assay [5] is described as follows: STM_H9_CystineISnorm_perc: Stemina devTOX quickPredict H9 human embryonic stem cell (hESC)-based Assay for Cystine (CYSS) Metabolite Biomarker, Normalized (AID 2283713; active = hit-call score of the fitted dose curve at least 0.9, where 1 is the maximum; inactive = score below 0.9). Summed up: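 Normalized cystine level in conditioned medium from the final 24h of a 72h treatment of pluripotent H9 cells (daily media and compound renewal). Quantified by UPLC-HRMS with C13-labeled internal standard; scaled to median of 0.1% DMSO vehicle wells.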

The AC50 is the concentration giving half of the maximal activity seen.

Results filed as inconclusive are left out. The source made the active and inactive calls. Rule for the calls, unless noted: active = hit-call score of the fitted dose curve at least 0.9, where 1 is the maximum; inconclusive = response in the unintended direction; inactive = score below 0.9.

`COP(=S)(OC)Oc1nc(Cl)c(Cl)cc1Cl`: the molecule was classed as inactive in assay [1], in assay [2] and in assay [3].

Consider `O=C(Nc1ccccc1)Nc1ccnc(Cl)c1`, for which, in assay [3], the AC50 was 38.6 µM (active).

For the molecule `CNC(=S)S`, the call in assay [1], in assay [2] and in assay [3] was inactive.

Consider `Cc1cc(Cl)ccc1OCC(=O)O`, for which the molecule was called inactive in assay [2] and in assay [3].

With `COC(=O)C(C)Oc1ccc(Oc2ccc(Cl)cc2Cl)cc1` (stereo not drawn), the result in assay [1] and in assay [3] was inactive.

For the molecule `Fc1ccc(Oc2ccnc3cc(Cl)cc(Cl)c23)cc1`, the result in assay [1] and in assay [3] was inactive.

For `N#CC(CCc1ccc(Cl)cc1)(Cn1cncn1)c1ccccc1` (stereo not drawn), the outcome in assay [1], in assay [2] and in assay [3] was inactive.

`Oc1ccccc1-c1ccccc1`: the outcome in assay [1] and in assay [2] was inactive. For the same molecule, the AC50 in assay [3] was 45.8 µM (active).

Consider `C=CCC1=C(C)C(OC(=O)C2C(C=C(C)C)C2(C)C)CC1=O` (stereo not drawn), for which the result in assay [1] and in assay [3] was inactive. For the same molecule, the AC50 in assay [2] was 9.99 µM (active).

`CCCCC(CC)COC(=O)c1ccccc1C(=O)OCC(CC)CCCC` (stereo not drawn): the result in assay [4], in assay [2] and in assay [3] was inactive. In assay [5], the concentration at half-maximal activity (AC50) was 30 µM (active).

Consider `CON(C)C(=O)Nc1ccc(Cl)c(Cl)c1`, for which the half-maximal activity concentration (AC50) is 50 µM (active) in assay [4] and 73.3 µM (active) in assay [5]. The outcome in assay [2] and in assay [3] was inactive.

For `CC(C)C1(C)N=C(c2nc3ccccc3cc2C(=O)O)NC1=O` (stereo not drawn), the molecule was called inactive in assay [1] and in assay [3].

Take `CC(Oc1ccc(Cl)cc1Cl)C(=O)O` (stereo not drawn): the molecule was classed as inactive in assay [1] and in assay [3].

For the molecule `CC1=C(C(=O)Nc2ccccc2)SCCO1`, the result in assay [2] was inactive. In assay [3], the AC50 was 47.7 µM (active).

For the molecule `Cc1ccc(-c2c(Cl)nc(C#N)n2S(=O)(=O)N(C)C)cc1`, the result in assay [1] was inactive. In assay [3], the AC50 is 2.27 µM (active).

On to `CCOc1cc(Oc2ccc(C(F)(F)F)cc2Cl)ccc1[N+](=O)[O-]`, for which the result in assay [1], in assay [2] and in assay [3] was inactive.

On to `Cc1c(F)c(F)c(COC(=O)C2C(/C=C(\Cl)C(F)(F)F)C2(C)C)c(F)c1F` (stereo not drawn), for which the outcome in assay [1] and in assay [2] was inactive. The AC50 in assay [3] was 20.9 µM (active).

With `COc1nc(NC(C)C)nc(NC(C)C)n1`, the result in assay [4], in assay [2] and in assay [3] was inactive. In assay [5], the AC50 was 13.5 µM (active).

With `CCNc1nc(Cl)nc(NCC)n1`, the concentration at half-maximal activity (AC50) in assay [4] was 0.053 µM (active). For the same molecule, the outcome in assay [5], in assay [2] and in assay [3] was inactive.

For `COc1ccc(C(c2ccc(OC)cc2)C(Cl)(Cl)Cl)cc1`, the outcome in assay [4], in assay [5] and in assay [3] was inactive.

Consider `CS/C(C)=N/OC(=O)N(C)SN(C)C(=O)O/N=C(\C)SC`, for which the molecule was classed as inactive in assay [3].

For the molecule `CCOP(=S)(OCC)SCn1c(=O)oc2cc(Cl)ccc21`, the molecule was classed as inactive in assay [2] and in assay [3].
